Test results: PubChem BioAssay (Tox21)
Inconclusive results are not listed. Entries that show only a call come without a potency. Calls of active or inactive are those of the source. Calls follow the shape of the dose curve; as a rule, active = well fitted activation curve with a large enough effect in the repeat runs; inconclusive = weak or mixed curves; inactive = flat fitted curve, though single readings scatter.

Assay: A CellTox Green Cytotoxicity Assay to monitor cytotoxicity in HEK293 cells - 24 hour (AID 1224875); also: nearly all actives have a fitted effect of over 45% in size
Conditions: CellTox Green fluorescence; series mostly up to 76.8 µM; activity change: at the top concentration
Text: National Center for Advancing Translational Sciences [NCATS]
NIH Chemical Genomics Center [NCGC]
U.S. Environmental Protection Agency [EPA]
National Institutes of Environmental Health Sciences [NIEHS]
National Toxicology Program [NTP]
Cell-based models are critical for drug discovery. Determining the natural cytotoxic effects resulting from test compounds is an essential research activity. A CellTox Green Cytotoxicity Assay to monitor cytotoxicity in real time of continues cell culture during 40 hours of the compound treatment was used to screen Tox21 10K library compounds in Hek293 cells. CellTox Green Cytotoxicity Assay is a nonlytic, homogeneous, biofluorescent method to measure cytotoxicity in cell culture after experimental manipulation. The assay system uses a proprietary asymmetric cyanine dye that is excluded from viable cells but preferentially stains the dead cell's DNA. […] Viable cells produce no appreciable increases in fluorescence. Therefore, the fluorescence signal produced by the binding interaction with dead cell DNA is proportional to cytotoxicity.
The mixture of Hek293 cell suspension and reagents were dispensed at 600cells/6 ul/well in 1536-well tissue culture treated black solid bottom plates using a Multidrop dispenser. After the assay plates were incubated at a 37 C/5% CO2 incubator for 5 hours, 23 nL of compounds dissolved in DMSO, positive and negative controls was transferred to the assay plate by a pintool work station. The plates were incubated at 37 C for 40 hours. The fluorescence intensity were measured at 0h, 8h, 16h, 24h, 32h and 40h time points using ViewLux plate reader during compound treatment.

| Structure (SMILES) | Potency | activity change |
| --- | --- | --- |
| CC1=CCC2CC1C2(C)C (stereo not given) | inactive |  |
| C=CCNC(N)=S | inactive |  |
| Cc1ccc(N(C)C)cc1 | inactive |  |
| Oc1cccc2ccccc12 | inactive |  |
| O=C(O)CCCCCCCCCCC(=O)O | inactive |  |
| c1ccc2scnc2c1 | inactive |  |
| CC1CCC(C(C)C)C(O)C1 (stereo not given) | inactive |  |
| OC[C@H]1O[C@@](CO)(O[C@H]2O[C@H](CO)[C@@H](O)[C@H](O)[C@H]2O)[C@@H](O)[C@@H]1O |  | -12% (inactive) |
| CCc1ccc(CCOc2ccc(CC3SC(=O)NC3=O)cc2)nc1 (stereo not given) | inactive |  |
| C=C(C)C(=O)Nc1ccc(Cl)c(Cl)c1 | inactive |  |
| O=C(O)CC(C(=O)O)C(CC(=O)O)C(=O)O (stereo not given) | inactive |  |
| CCN(CC)c1ccc(C(=O)c2ccccc2C(=O)O)c(O)c1 | inactive |  |
| O=C(O)c1cc(C(=O)O)cc(S(=O)(=O)O)c1 | inactive |  |
| OCc1cccnc1 | inactive |  |
| O=C(Oc1ccccc1)c1ccccc1 | inactive |  |
| O=P(OC(CCl)CCl)(OC(CCl)CCl)OC(CCl)CCl | inactive |  |
| Cc1cccc(O)c1 | inactive |  |
| CCCCCCCC(=O)OC | inactive |  |
| CCCCCCCCCCCCOCCO | inactive |  |
| NNc1nncc2ccccc12 | inactive |  |

| Structure (SMILES) | Potency | activity change |
| --- | --- | --- |
| CCCCCOC(C)=O | inactive |  |
| CC1=C(C)S(=O)(=O)CCS1(=O)=O | inactive |  |
| CCc1cccc(C)c1N | inactive |  |
| CCCCC(CC)COC(=O)CCCCC(=O)OCC(CC)CCCC (stereo not given) | inactive |  |
| CC(=O)CC(=O)Nc1ccccc1C | inactive |  |
| O=C(O)CCCC[C@@H]1SC[C@@H]2NC(=O)N[C@@H]21 | inactive |  |
| C=C(C)C(=O)OCCOCCOCCOC(=O)C(=C)C | inactive |  |
| CC(=O)OCC(=O)[C@@]12N=C(C)O[C@@H]1C[C@H]1[C@@H]3CCC4=CC(=O)C=C[C@]4(C)[C@H]3[C@@H](O)C[C@@]12C | inactive |  |
| Cc1cnc(C(=O)NCCc2ccc(S(=O)(=O)NC(=O)NC3CCCCC3)cc2)cn1 | inactive |  |
| CCCCCC(N)=O | inactive |  |
| Nc1cc([N+](=O)[O-])ccc1O |  | -1.94% (inactive) |
| O=C(O)c1cc(O)c(O)c(O)c1 | inactive |  |
| O=c1[nH]c(=O)n([C@H]2CCCO2)cc1F | inactive |  |
| CC(=O)CC(=O)Nc1ccccc1 | inactive |  |
| O=C(O)c1ccccc1C(c1ccc(O)cc1)c1ccc(O)cc1 | inactive |  |
| C[C@H]1C[C@@H]2[C@H]([C@@H](O)C[C@@]3(C)[C@H]2CC[C@]3(O)C(=O)CO)[C@@]2(C)C=CC(=O)C=C12 | inactive |  |
| COc1ccc(Nc2ccccc2)c(C)c1 | inactive |  |
| CCCCCCCCCCCCS |  | -5.97% (inactive) |
| Fc1ccc(Br)cc1 | inactive |  |
| CCC(O)OC(O)CC (stereo not given) | inactive |  |
